Data as given in PubChem BioAssay (NCATS).
Results filed as inconclusive are left out. The source made the active and inactive calls. Unless noted, calls follow the shape of the dose curve; as a rule, active = well fitted curve in the direction sought with a large enough effect; inconclusive = small, poorly fitted or top-dose-only effect, or another doubt; inactive = no such curve, though single readings can be large; an effect the other way counts as inactive or inconclusive.

Columns and labels:
[1] = qHTS for Inhibitors of the Functional Ribonucleoprotein Complex (vRNP) of Lassa (LASV) Arenavirus: LASV Primary Screen - GLuc reporter signal (AID 1347082; calls by dose curve; tested in HEK293 reporter line; also: nearly all actives have a fitted effect of over 60% in size)
[2] = qHTS for Inhibitors of the Functional Ribonucleoprotein Complex (vRNP) of Lassa (LASV) Arenavirus: Viability assay - alamar blue signal for LASV Primary Screen (AID 1347083; calls by dose curve; tested in HEK293 reporter line; also: nearly all actives have a fitted effect of over 80% in size)
[3] = qHTS for Inhibitors of the Functional Ribonucleoprotein Complex (vRNP) of Lymphocytic Choriomeningitis Arenaviruses (LCMV): Viability assay - alamar blue signal for LCMV Primary Screen (AID 1347085; calls by dose curve; tested in HEK293 reporter line; also: nearly all actives have a fitted effect of over 80% in size)
[4] = target: Nucleoprotein (Lymphocytic choriomeningitis virus (strain Armstrong)) (UniProt P09992); experiment: qHTS for Inhibitors of the Functional Ribonucleoprotein Complex (vRNP) of Lymphocytic Choriomeningitis Arenaviruses (LCMV): LCMV Primary Screen - GLuc reporter signal (AID 1347086; calls by dose curve; also: nearly all actives have a fitted effect of over 70% in size)
[5] = qHTS of pediatric cancer cell lines to identify multiple opportunities for drug repurposing: Primary screen for TC32 cells (AID 1347089); also: nearly all actives have a fitted effect of over 60% in size
How it was run: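 A viability screen of TC32 cells was run over 48 h, with primary MIPE doses spanning 0.78 nM–46 µM and NPC doses 0.59 nM–46 µM. ATP luminescence (CellTiter-Glo) served as the read-out.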

[6] = qHTS of pediatric cancer cell lines to identify multiple opportunities for drug repurposing: Primary screen for DAOY cells (AID 1347090); also: nearly all actives have a fitted effect of over 55% in size
How it was run: (§1)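 Eight- or eleven-point concentration series, 48 h treatment at 37 degrees C in growth media; readout CellTiter-Glo luminescence. Potency and efficacy were taken from the concentration-response curves.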

[7] = qHTS of pediatric cancer cell lines to identify multiple opportunities for drug repurposing: Primary screen for A673 cells (AID 1347092); also: nearly all actives have a fitted effect of over 45% in size
How it was run: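 Titration-based qHTS on A673 cells: MIPE compounds spanned 11 points (0.78 nM to 46 µM final), NPC compounds 8 points (0.59 nM to 46 µM final). Viability after 48 h was measured by ATP luminescence.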

[8] = qHTS of pediatric cancer cell lines to identify multiple opportunities for drug repurposing: Primary screen for SK-N-MC cells (AID 1347093)
How it was run: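 Metabolically active cells were quantified by ATP-dependent luminescence (CellTiter-Glo, 15 min at room temperature) following 48 h treatment. Cells had been plated at 500-1,000 per well and settled for 5 h beforehand.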

[9] = qHTS of pediatric cancer cell lines to identify multiple opportunities for drug repurposing: Primary screen for BT-37 cells (AID 1347094)
How it was run: (§2)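 Luminescence from CellTiter-Glo served as readout of metabolically active cells after 48 h compound exposure. Titrations: MIPE 11-point, from 0.78 nM; NPC 8-point, from 0.59 nM (final). Concentration-response curves came straight from the primary screen.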

[10] = qHTS of pediatric cancer cell lines to identify multiple opportunities for drug repurposing: Primary screen for NB-EBc1 cells (AID 1347095)
How it was run: as §2

[11] = qHTS of pediatric cancer cell lines to identify multiple opportunities for drug repurposing: Primary screen for U-2 OS cells (AID 1347096); also: nearly all actives have a fitted effect of over 50% in size
How it was run: (§3)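 Cells (500-1,000/well) in growth media were settled 5 h at 37 degrees C, then given compounds for 48 h. Viability was read as CellTiter-Glo luminescence. Primary runs used MIPE at 11 points (0.78 nM-46 µM) and NPC at 8 points (0.59 nM-46 µM); follow-ups used 11 points.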

[12] = qHTS of pediatric cancer cell lines to identify multiple opportunities for drug repurposing: Primary screen for Saos-2 cells (AID 1347097); also: nearly all actives have a fitted effect of over 40% in size
How it was run: as §2

[13] = qHTS of pediatric cancer cell lines to identify multiple opportunities for drug repurposing: Primary screen for SK-N-SH cells (AID 1347098); also: nearly all actives have a fitted effect of over 65% in size
How it was run: (§4)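 Cells (500-1,000/well) rested 5 h, then received compounds for 48 h; metabolically active cells were measured by CellTiter-Glo luminescence. Final concentrations spanned up to 46 µM (MIPE, 11-point) or 0.59 nM-46 µM (NPC, 8-point) in primary screens, 11-point in follow-ups.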

[14] = qHTS of pediatric cancer cell lines to identify multiple opportunities for drug repurposing: Primary screen for NB1643 cells (AID 1347099); also: nearly all actives have a fitted effect of over 50% in size
How it was run: as §2

[15] = qHTS of pediatric cancer cell lines to identify multiple opportunities for drug repurposing: Primary screen for LAN-5 cells (AID 1347100)
How it was run: as §3

[16] = qHTS of pediatric cancer cell lines to identify multiple opportunities for drug repurposing: Primary screen for BT-12 cells (AID 1347101); also: nearly all actives have a fitted effect of over 25% in size
How it was run: as §4

[17] = qHTS of pediatric cancer cell lines to identify multiple opportunities for drug repurposing: Primary screen for Rh18 cells (AID 1347102); also: nearly all actives have a fitted effect of over 65% in size
How it was run: as §3

[18] = qHTS of pediatric cancer cell lines to identify multiple opportunities for drug repurposing: Primary screen for SJ-GBM2 cells (AID 1347091)
How it was run: as §1

Measured: Potency
Potency is read from the fitted curve at half-maximal effect.

Nucleoprotein (Lymphocytic choriomeningitis virus (strain Armstrong)), sequence (P09992 whole entry, looked up): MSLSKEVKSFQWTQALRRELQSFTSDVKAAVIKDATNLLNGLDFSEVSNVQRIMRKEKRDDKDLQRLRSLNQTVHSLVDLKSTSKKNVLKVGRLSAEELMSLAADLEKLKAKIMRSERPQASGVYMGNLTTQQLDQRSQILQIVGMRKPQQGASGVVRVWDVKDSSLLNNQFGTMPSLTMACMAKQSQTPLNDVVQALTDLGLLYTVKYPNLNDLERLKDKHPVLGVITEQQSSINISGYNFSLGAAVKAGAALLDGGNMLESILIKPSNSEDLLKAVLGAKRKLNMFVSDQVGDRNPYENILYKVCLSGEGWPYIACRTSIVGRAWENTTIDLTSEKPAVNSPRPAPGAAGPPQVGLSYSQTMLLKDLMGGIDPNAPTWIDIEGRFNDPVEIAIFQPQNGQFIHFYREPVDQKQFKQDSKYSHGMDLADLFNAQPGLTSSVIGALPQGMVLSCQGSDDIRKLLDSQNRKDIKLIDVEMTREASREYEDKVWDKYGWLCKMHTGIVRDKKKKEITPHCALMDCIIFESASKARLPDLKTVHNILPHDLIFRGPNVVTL

ClCCN1CCCC1
not listed: [18]
inactive: all other assays above

CC(=O)OCC1=C(C(=O)O)N2C(=O)[C@@H](N)[C@H]2SC1
not listed: [18]
inactive: all other assays above

CN(C)c1ccc2nc3ccc(=[N+](C)C)cc-3sc2c1
active: [1] 9680 nM | [3] 24300 nM | [4] 6850 nM

CN(C)C(=O)COC(=O)Cc1ccc(OC(=O)c2ccc(N=C(N)N)cc2)cc1
inactive: [1] | [4]

Nc1nc(Cl)nc2c1ncn2[C@H]1C[C@H](O)[C@@H](CO)O1
active: [3] 8630 nM
inactive: [1]

CO[C@H]1C[C@@H]2CC[C@@H](C)[C@@](O)(O2)C(=O)C(=O)N2CCCC[C@@H]2C(=O)O[C@H]([C@H](C)C[C@@H]2CC[C@H](OCCO)[C@H](OC)C2)CC(=O)[C@H](C)C=C(C)[C@@H](O)[C@@H](OC)C(=O)[C@H](C)C[C@H](C)C=CC=CC=C1C
active: [2] 8.6 nM | [3] 76.9 nM | [4] 544 nM

C[C@]12CC[C@H]3[C@@H](CC[C@@]45O[C@H]4C(O)=C(C#N)C[C@]35C)[C@H]1CC[C@H]2O
active: [7] 18700 nM | [8] 3320 nM | [13] 12100 nM | [14] 13200 nM | [15] 16600 nM
inactive: [1] | [2] | [18] | [9] | [11] | [17]

O=C(NCC1CCCCN1)c1cc(OCC(F)(F)F)ccc1OCC(F)(F)F (stereo not given)
inactive: [1] | [4]

CCCCCCNC(=O)n1cc(F)c(=O)[nH]c1=O
active: [2] 43200 nM
inactive: [1] | [4]

CC(C=CC1=C(C)CCCC1(C)C)=CC=CC(C)=CC(=O)O
inactive: [1] | [4]
active: [3] 544 nM

COc1cc([C@@H]2c3cc4c(cc3[C@@H](O[C@@H]3O[C@@H]5CO[C@@H](c6cccs6)O[C@@H]5[C@H](O)[C@@H]3O)[C@H]3COC(=O)[C@H]23)OCO4)cc(OC)c1O
active: [2] 1220 nM | [3] 1720 nM

COCC(=O)Nc1c(I)c(C(=O)NCC(O)CO)c(I)c(C(=O)N(C)CC(O)CO)c1I (stereo not given)
inactive: [1] | [3] | [4]

C[C@](O)(CS(=O)(=O)c1ccc(F)cc1)C(=O)Nc1ccc(C#N)c(C(F)(F)F)c1
active: [6] 743 nM | [18] 3720 nM | [7] 2960 nM | [8] 469 nM | [9] 19300 nM | [10] 4690 nM | [11] 14800 nM | [13] 2410 nM | [14] 2960 nM | [15] 2960 nM
inactive: [3] | [4] | [5] | [12]

Nc1cc(C(Cl)=C(Cl)Cl)c(S(N)(=O)=O)cc1S(N)(=O)=O
inactive: [1] | [2] | [4]

CCOC(=O)c1ccc(N)cc1
inactive: [1] | [4]

CC(C)Cc1ccc(C(C)C(=O)O)cc1 (stereo not given)
inactive: [1] | [2] | [4]

CCCCOC(=O)c1ccc(N)cc1
inactive: [1] | [3] | [4]

Nc1ncn([C@H]2C[C@H](O)[C@@H](CO)O2)c(=O)n1
inactive: [1] | [4]

COc1cccc2c1C(=O)c1c(O)c3c(c(O)c1C2=O)C[C@@](O)(C(=O)CO)CC3OC1CC(N2CCOC(OC)C2)C(O)C(C)O1 (stereo not given in full)
active: [5] 26.4 nM | [6] 42.2 nM | [7] 26.6 nM | [8] 8.4 nM | [9] 27.6 nM | [11] 266 nM | [13] 21.7 nM | [14] 26.6 nM | [16] 69.2 nM | [17] 59.6 nM

CC(Cc1ccccc1)N(C)Cc1ccco1 (stereo not given)
not listed: [3] | [4]
inactive: all other assays above

COc1cc(C)nc(-n2nc(C)cc2OC)n1
inactive: [1] | [2] | [4]

CC(=O)N1CCN(c2ccc(OC[C@H]3CO[C@](Cn4ccnc4)(c4ccc(Cl)cc4Cl)O3)cc2)CC1
inactive: [2] | [3] | [4]

COc1cc2nc(Cl)nc(N)c2cc1OC
inactive: [1] | [3]

CCCC(=O)O[C@]1(C(=O)CO)CC[C@H]2[C@@H]3CCC4=CC(=O)CC[C@]4(C)[C@H]3[C@@H](O)C[C@@]21C
inactive: [1] | [2] | [4]

CNC(=O)c1ccccc1Sc1ccc2c(/C=C/c3ccccn3)n[nH]c2c1
inactive: [1] | [3] | [4]

CNCCCCOc1ccccc1Cc1ccccc1
inactive: [3] | [4]

C=CC[C@@H]1C=C(C)C[C@H](C)C[C@H](OC)[C@H]2O[C@@](O)(C(=O)C(=O)N3CCCC[C@H]3C(=O)O[C@H](C(C)=C[C@@H]3CC[C@H](O)[C@H](OC)C3)[C@@H](C)[C@@H](O)CC1=O)[C@@H](C)C[C@@H]2OC
inactive: [1]
active: [4] 30600 nM

CCCc1ccc(OCC(=O)N2CCN(C(=O)COc3ccc(CCC)cc3OC)CC2)c(OC)c1
inactive: [3] | [4]

Cc1cc(O)c2ccccc2c1O
inactive: [1] | [3] | [4]

CC(=O)OC[C@H]1O[C@@H](n2ncc(=O)[nH]c2=O)[C@H](OC(C)=O)[C@@H]1OC(C)=O
inactive: [3] | [4]

CCN(CC)C(=O)[C@@H]1C=C2c3cccc4[nH]cc(c34)C[C@H]2N(C)C1
active: [7] 56600 nM | [15] 71300 nM
not listed: [2] | [8] | [9] | [10] | [12] | [13]
inactive: all other assays above

COc1cc(NS(C)(=O)=O)ccc1Nc1c2ccccc2nc2ccccc12
active: [2] 2510 nM | [4] 5620 nM

COc1cccc2c1C(=O)c1c(O)c3c(c(O)c1C2=O)C[C@@](O)(C(=O)CO)C[C@@H]3O[C@H]1C[C@H](N)[C@@H](O)[C@H](C)O1
active: [2] 1090 nM | [3] 1090 nM | [4] 1370 nM

C[C@]12CCC(=O)C=C1CC[C@@H]1[C@H]3CC[C@](C)(O)[C@@]3(C)CC[C@@H]12
active: [8] 30900 nM | [12] 27500 nM | [14] 34700 nM | [16] 28600 nM
inactive: [1] | [2] | [4] | [17]

Nc1ccc(C(=O)Nc2ccccc2N)cc1
inactive: [1] | [4]

COc1cc(C(=O)NS(=O)(=O)c2ccccc2C)ccc1Cc1cn(C)c2ccc(NC(=O)OC3CCCC3)cc12
inactive: [1] | [2] | [4]

Cc1c(N)nc([C@H](CC(N)=O)NC[C@H](N)C(N)=O)nc1C(=O)N[C@H](C(=O)N[C@H](C)[C@@H](O)[C@H](C)C(=O)N[C@H](C(=O)NCCc1nc(-c2nc(C(=O)NCCCCN=C(N)N)cs2)cs1)[C@@H](C)O)[C@@H](O[C@@H]1O[C@@H](CO)[C@@H](O)[C@H](O)[C@@H]1O[C@H]1O[C@H](CO)[C@@H](O)[C@H](OC(N)=O)[C@@H]1O)c1cnc[nH]1
inactive: [1] | [2] | [4]

Cc1cccc(C)c1OCC(=O)N[C@@H](Cc1ccccc1)[C@@H](O)C[C@H](Cc1ccccc1)NC(=O)[C@H](C(C)C)N1CCCNC1=O
active: [4] 38500 nM
inactive: [1]

Cc1ccccc1C(=O)Nc1ccc(C(=O)N2CCCC(N(C)C)c3ccccc32)cc1 (stereo not given)
inactive: [1] | [4]

O=C(Nc1cccc2c(=O)cc(-c3nn[nH]n3)oc12)c1ccc(OCCCCc2ccccc2)cc1
active: [2] 30600 nM

O=C(N/N=C/c1ccc([N+](=O)[O-])o1)c1ccc(O)cc1
active: [3] 25100 nM
